Screening data (PubChem)
NCOA1 inh: inhibitors of human steroid receptor coactivator 1 (SRC1) | HEK293 GAL4-SRC1 luciferase reporter, luminescence | inhibition, % at 3.6 µM | 0.12% of 360,000 active | AID 588354 | Q15788;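 active means inhibition above the campaign mean plus 3 SD, with each screening campaign given its own cutoff, cut at about 60% in these data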;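 further: 0% = DMSO treated cells and 100% = gossypol at 36 µM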
NR2F2 inh: inhibitors of human COUP-TFII (NR2F2); P24468; HEK293T NGFI-A luciferase reporter, luminescence; inhibition, % at 8.6 µM; 0.7% of 370,000 active; AID 686940;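 active means inhibition above a per-plate cutoff, mean inhibition of test wells between control levels plus 3 SD, cut at about 38% in these data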;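 further: cells cotransfected with COUP-TFII expression vector driving the NGFI-A reporter; 0% = median of COUP-TF2 test wells and 100% = reporter-only cells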
SRC2 inh: human SRC2 (NCOA2) inhibition; AID 651957; Q15596; inhibition, % at 9 µM; 0.17% of 370,000 active; HEK293 GAL4-SRC2 luciferase reporter, luminescence;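 active means inhibition above the mean inhibition of all tested compounds plus 3 SD, set per campaign, cut at about 52% in these data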;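 further: 0% = DMSO treated cells and 100% = cells given Gossypol at 36 µM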
NCOA3 inh: inhibitors of human steroid receptor coactivator 3 (SRC3); Q9Y6Q9; HEK293 GAL4-SRC3 luciferase reporter, luminescence; inhibition, % at 3.6 µM; 0.17% of 360,000 active;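 active means inhibition above a per-campaign cutoff, the mean of all compounds plus 3 SD, cut at about 60% in these data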;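 further: 0% = DMSO-treated cells and 100% = gossypol-treated cells at 36 µM; higher means less SRC3-driven luciferase light from the GAL4 reporter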
LRH-1 inv ag: inverse agonists of human LRH-1 (NR5A2); inhibition, % at 3.6 µM; 0.13% of 360,000 active; HEK293T StAR-luciferase reporter, LRH-1 transfected, 24 h;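 active means inhibition above the mean inhibition of all tested compounds plus 3 SD, cut at about 73% in these data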;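 further: 0% = DMSO wells and 100% = reporter-only cells lacking LRH-1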
VP16 Luc counter: VP16 inhibition counter-screen for COUP-TFII; 25% of 2,500 active; inhibition, % at 8.5 µM; AID 687007; shares compounds with NR2F2 inh; HEK293 Gal4-VP16 luciferase reporter, luminescence; in the data active means inhibition above about 13%
NR2F2 inh conf: confirmation of human COUP-TFII (NR2F2) inhibitors; inhibition, % at 8.5 µM; shares compounds with NR2F2 inh; AID 687008; 45% of 2,500 active; HEK293 NGFI-A luciferase reporter, luminescence;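 active means mean inhibition over three repeats above a set limit taken from the earlier primary screen, cut at about 38% in these data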;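 further: 100% = cells given the luciferase reporter alone without the COUP-TF2 vector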
The depositor's hits bear a star; . = not tested or not shown. Hits are enriched below; roughly 0.83% of the tested compounds scored in any of these assays.

SMILES	NCOA1 inh	NR2F2 inh	SRC2 inh	NCOA3 inh	LRH-1 inv ag	VP16 Luc counter	NR2F2 inh conf
O=C(Nc1ccc(F)cc1)OCc1cn(Cc2ccc(F)cc2)nn1	.	-3.4	-11.7	.	.	.	.
COc1ccc(-c2c[n+]3c(n2-c2ccccc2)SCC3)cc1	26.1	56.8*	13.8	39.1	25.1	9.7	29.2
CCN(CC)S(=O)(=O)c1cc(NC(=O)Cc2ccc(S(=O)(=O)N3CCOCC3)s2)ccc1Cl	13.5	64.0*	31.8	21.7	25.3	2.9	29.5
COc1cccc(NC(=O)CSc2nnc(-c3cc(C)n(-c4ccccc4)c3C)o2)c1	43.1	68.0*	40.2	48.6	58.7	30.1*	69.9*
Cc1ccc(Cn2ncc3c(N4CCN(Cc5ccc(Cl)cc5)CC4)ncnc32)cc1	21.5	38.6*	16.3	19.6	25.7	10.7	50.7*
CC(=O)c1ccc(OCCCC(=O)Nc2ccc(Cl)c(S(=O)(=O)N3CCOCC3)c2)cc1	20.4	69.8*	19.0	-18.4	34.9	2.7	55.7*
COc1ccc(Br)cc1/C=C/C(=O)Nc1ccc2ccccc2c1	-36.0	-6.4	0.8	-9.4	-3.4	.	.
COCCCN1C(=O)[C@H](CC(=O)NCc2ccc(C)o2)[C@]2(C(=O)OC)CCCCC=C12	.	-4.1	-2.4	.	.	.	.
CCn1cc(/C=C/c2cc[n+](C)cc2)c2ccccc21	38.2	41.8*	-31.3	33.3	41.8	9.2	20.4
CCOC(=O)[C@@H](NC(=O)[C@@H]1CC=C[C@@H]2CCN(Cc3ccc(Cl)cc3)C(=O)[C@@H]21)C(C)C	.	14.8	.	.	.	.	.
N#Cc1cc(-c2ccccc2)[nH]c1-c1nccc2ccccc12	-1.7	49.8*	19.9	17.4	16.6	-3.9	13.3
COC(=O)[C@H]1C[C@@]2(N3CCCC3)c3ccccc3N[C@H]2N1S(=O)(=O)c1ccc([N+](=O)[O-])cc1	.	9.9	10.9	.	.	.	.
COC(=O)[C@]12C[C@H](CC(=O)NCc3ccccc3)C(=O)N(Cc3ccco3)C1=C[C@H](C(C)C)O[C@@H]2C1CC1	.	-2.9	11.5	.	.	.	.
Nn1c(SCc2c(Cl)cccc2Cl)nnc1-c1n[nH]c2c1CCC2	.	6.2	-18.0	.	.	.	.
CC1(C)CC(NNCCC#N)=CC(=[N+]2CCCC2)C1	7.3	-7.3	22.2	4.5	2.1	.	.
O=C(NCCc1ccccc1)C1CCN(c2ncccn2)CC1	-27.4	-18.3	-64.1	-6.2	-24.2	.	.
COc1ccc(/C=C2/CSC/C(=C/c3ccc(OC)c(OC)c3)C2=O)cc1OC	-23.0	73.1*	-10.3	-5.1	64.0	57.3*	96.8*
Cc1ccc(NC(=O)c2cc(-n3cnnc3)ccc2Cl)cc1	-13.4	9.7	-24.5	-4.1	7.3	.	.
CC(C)(C)OC(=O)/C=C/[C@@H](CCCCl)Sc1ccc(C(C)(C)C)cc1	.	-4.9	6.5	.	.	.	.
Cc1c(CCC(=O)N2CCC(C(=O)O)CC2)c(=O)oc2cc3oc4c(c3cc12)CCCC4	-3.7	60.5*	62.7*	-53.1	-6.4	11.7	27.9
Cc1nc2ncnn2c(N2CCN(c3cccc(C(F)(F)F)c3)CC2)c1C	-1.8	43.5*	-2.3	28.4	10.4	3.2	19.7
CCCN(CC1CC1)C(=O)CN1C(=O)C2CCCCN2C(=O)c2ccccc21 (stereo unspecified)	.	4.5	-17.7	.	.	.	.
C=CCn1c(C)c(/C=C/c2cc[n+](C)cc2)c2ccccc21	1.5	56.2*	11.3	22.5	30.6	7.1	33.8
CC(NC(=O)COC(=O)c1ccccc1O)c1ccccc1 (stereo unspecified)	0.0	-12.4	-4.5	0.6	7.7	.	.
Cc1ccccc1-n1ncc2c(SCC(=O)NC3CCCC3)ncnc21	2.6	46.3*	27.0	22.2	28.7	-5.6	24.4
CC(Sc1nc2ccccc2c(=O)n1C)C(=O)N(C)C1CCCCC1 (stereo unspecified)	17.6	46.3*	25.8	12.1	27.9	6.4	26.2
Cc1cccc(C)c1NC(=O)CN(C)C(=O)c1cccc(S(=O)(=O)N2CCN(c3ccccc3)CC2)c1	-8.7	22.8	-5.6	15.9	4.1	.	.
O=C(N[C@@H](Cc1cccnc1)C(=O)N1CCC[C@H]1C(=O)NC1CCCC1)c1cccs1	.	5.4	10.8	.	.	.	.
